Test results published in the supplement of paper PMC11732987, “Enantioselective OTUD7B fragment discovery through chemoproteomics screening and high-throughput optimisation” (Communications Chemistry, 2025).

Tests used:
Assay in all cases: log2 ratio of Biotin-Ahx-Ub-VS probe labelling (fragment/DMSO); higher = less target engagement (more negative = stronger competition), active = hit call of the paper (q ≤ 0.05, log2 ratio ≤ -1)
Conditions in all cases: compound concentration: 200 uM; treatment time: 3 h
USP34 = USP34 (UniProt Q70CQ2)
Summary of the method: (§1)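 Labelling with Biotin-Ahx-Ub-VS (0.5 µM final, 1 h) followed a 3 h triplicate treatment of HEK293T lysate (495 µg per sample, Tris/CHAPS/IGEPAL buffer with protease inhibitors) with fragment at 200 µM or vehicle. Labelled DUBs were NeutrAvidin-enriched, digested with LysC and trypsin, and run by diaPASEF LC-MS/MS. The values, average log2 fragment/vehicle ratios by unpaired t-test, come from global-median-normalised Spectronaut label-free quantities. Proteins with ≥2 unique peptides were used.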

USP36 = molecular target: T1, USP36 (UniProt Q9P275)
T1 sequence (whole entry): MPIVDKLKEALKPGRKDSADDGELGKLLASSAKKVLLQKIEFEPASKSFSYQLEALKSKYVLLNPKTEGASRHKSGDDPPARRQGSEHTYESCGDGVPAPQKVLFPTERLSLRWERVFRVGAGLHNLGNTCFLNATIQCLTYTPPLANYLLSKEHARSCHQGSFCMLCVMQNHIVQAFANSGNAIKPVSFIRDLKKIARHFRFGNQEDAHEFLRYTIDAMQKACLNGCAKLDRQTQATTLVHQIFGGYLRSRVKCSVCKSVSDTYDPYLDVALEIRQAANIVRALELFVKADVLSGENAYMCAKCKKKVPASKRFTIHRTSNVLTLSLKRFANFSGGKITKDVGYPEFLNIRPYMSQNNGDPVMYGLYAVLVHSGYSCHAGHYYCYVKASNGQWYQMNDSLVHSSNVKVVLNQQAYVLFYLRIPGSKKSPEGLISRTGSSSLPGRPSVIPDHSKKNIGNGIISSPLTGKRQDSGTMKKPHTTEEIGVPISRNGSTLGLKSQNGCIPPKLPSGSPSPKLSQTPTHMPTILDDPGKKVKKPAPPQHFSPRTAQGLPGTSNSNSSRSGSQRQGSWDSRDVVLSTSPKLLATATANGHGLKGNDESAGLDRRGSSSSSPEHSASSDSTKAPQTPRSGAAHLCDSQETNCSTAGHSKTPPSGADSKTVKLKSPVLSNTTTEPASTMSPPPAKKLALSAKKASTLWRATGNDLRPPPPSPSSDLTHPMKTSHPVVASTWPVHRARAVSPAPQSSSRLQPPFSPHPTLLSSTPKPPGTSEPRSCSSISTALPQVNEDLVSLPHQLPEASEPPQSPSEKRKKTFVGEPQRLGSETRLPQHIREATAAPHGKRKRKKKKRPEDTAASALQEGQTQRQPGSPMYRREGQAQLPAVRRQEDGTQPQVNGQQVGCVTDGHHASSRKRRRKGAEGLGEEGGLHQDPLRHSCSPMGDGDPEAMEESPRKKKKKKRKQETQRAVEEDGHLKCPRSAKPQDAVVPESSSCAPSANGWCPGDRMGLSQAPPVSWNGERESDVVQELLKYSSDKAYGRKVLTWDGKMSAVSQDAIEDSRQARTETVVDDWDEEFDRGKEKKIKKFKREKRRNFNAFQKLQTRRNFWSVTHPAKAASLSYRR
Summary of the method: as §1

USP38 = molecular target: T2, USP38 (UniProt Q8NB14)
T2 sequence (whole entry): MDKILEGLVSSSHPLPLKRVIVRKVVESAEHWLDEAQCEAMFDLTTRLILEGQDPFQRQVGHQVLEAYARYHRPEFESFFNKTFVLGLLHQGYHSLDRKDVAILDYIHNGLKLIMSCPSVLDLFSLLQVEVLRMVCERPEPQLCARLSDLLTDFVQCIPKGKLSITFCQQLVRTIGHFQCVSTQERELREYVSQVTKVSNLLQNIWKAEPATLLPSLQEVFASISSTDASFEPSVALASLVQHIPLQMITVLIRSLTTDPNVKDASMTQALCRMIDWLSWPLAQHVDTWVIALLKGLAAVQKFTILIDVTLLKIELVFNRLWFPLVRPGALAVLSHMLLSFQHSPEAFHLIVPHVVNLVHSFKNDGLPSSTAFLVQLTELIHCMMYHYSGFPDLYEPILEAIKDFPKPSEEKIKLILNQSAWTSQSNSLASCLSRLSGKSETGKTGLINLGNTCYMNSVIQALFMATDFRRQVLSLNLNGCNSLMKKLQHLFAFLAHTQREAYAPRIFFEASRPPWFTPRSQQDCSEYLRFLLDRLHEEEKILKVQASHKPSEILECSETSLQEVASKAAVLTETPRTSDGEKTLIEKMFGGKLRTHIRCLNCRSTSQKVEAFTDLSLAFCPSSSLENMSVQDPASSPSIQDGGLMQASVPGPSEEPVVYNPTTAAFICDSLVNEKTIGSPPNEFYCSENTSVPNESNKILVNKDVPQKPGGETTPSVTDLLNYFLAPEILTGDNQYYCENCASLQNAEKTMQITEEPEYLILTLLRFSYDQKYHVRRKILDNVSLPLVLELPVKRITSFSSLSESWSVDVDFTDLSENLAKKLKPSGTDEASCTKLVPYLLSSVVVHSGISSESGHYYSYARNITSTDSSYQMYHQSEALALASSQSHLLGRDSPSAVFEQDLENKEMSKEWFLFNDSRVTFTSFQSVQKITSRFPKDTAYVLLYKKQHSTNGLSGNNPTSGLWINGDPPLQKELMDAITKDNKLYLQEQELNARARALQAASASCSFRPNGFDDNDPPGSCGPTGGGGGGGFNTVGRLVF
Summary of the method: as §1

USP39 = molecular target: T3, USP39 (UniProt Q53GS9)
T3 sequence (whole entry): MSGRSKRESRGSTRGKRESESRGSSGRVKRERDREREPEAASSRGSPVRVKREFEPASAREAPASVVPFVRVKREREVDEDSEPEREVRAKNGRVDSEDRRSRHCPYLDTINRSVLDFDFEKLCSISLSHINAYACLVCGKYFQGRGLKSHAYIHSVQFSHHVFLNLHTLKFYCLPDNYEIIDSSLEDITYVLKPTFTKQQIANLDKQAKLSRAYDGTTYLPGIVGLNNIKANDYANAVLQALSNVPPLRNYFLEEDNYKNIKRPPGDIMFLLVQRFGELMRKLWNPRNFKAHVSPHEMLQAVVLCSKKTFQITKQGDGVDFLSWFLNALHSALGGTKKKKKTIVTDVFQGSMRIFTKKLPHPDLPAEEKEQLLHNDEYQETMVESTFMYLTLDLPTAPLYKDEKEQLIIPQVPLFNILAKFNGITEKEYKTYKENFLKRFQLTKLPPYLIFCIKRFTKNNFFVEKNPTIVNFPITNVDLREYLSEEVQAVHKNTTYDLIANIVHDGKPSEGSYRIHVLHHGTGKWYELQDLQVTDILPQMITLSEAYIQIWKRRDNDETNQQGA
Summary of the method: as §1

USP4 = molecular target: T4, USP4 (UniProt Q13107)
T4 sequence (whole entry): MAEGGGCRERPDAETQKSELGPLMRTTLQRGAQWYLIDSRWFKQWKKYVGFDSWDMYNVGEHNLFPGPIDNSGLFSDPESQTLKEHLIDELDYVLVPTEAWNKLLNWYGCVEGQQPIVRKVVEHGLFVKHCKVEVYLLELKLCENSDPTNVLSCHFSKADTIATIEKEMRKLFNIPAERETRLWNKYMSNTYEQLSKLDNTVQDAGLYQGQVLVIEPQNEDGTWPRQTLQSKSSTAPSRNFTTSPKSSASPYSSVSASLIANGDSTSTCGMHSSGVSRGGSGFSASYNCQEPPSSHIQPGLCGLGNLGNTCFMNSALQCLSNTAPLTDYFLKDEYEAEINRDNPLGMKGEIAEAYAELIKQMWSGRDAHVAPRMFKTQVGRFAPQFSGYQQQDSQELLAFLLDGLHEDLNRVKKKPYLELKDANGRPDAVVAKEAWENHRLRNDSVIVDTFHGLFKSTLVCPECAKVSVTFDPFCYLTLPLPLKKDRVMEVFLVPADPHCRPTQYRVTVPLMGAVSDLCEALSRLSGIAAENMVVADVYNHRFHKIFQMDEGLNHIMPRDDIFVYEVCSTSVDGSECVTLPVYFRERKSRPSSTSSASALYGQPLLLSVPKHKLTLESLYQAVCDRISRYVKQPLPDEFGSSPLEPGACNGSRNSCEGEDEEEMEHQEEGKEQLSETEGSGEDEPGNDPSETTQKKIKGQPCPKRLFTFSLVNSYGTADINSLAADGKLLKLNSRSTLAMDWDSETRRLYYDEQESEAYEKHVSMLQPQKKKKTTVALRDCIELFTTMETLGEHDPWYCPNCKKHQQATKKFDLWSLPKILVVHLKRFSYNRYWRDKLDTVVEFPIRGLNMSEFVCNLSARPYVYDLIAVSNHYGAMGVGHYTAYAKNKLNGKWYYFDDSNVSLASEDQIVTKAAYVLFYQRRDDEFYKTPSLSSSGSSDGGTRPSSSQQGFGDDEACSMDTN
Summary of the method: as §1

Measured: log2 ratio of Biotin-Ahx-Ub-VS probe labelling

Chain of USP34 (Q70CQ2 whole entry, the tested form may be a part): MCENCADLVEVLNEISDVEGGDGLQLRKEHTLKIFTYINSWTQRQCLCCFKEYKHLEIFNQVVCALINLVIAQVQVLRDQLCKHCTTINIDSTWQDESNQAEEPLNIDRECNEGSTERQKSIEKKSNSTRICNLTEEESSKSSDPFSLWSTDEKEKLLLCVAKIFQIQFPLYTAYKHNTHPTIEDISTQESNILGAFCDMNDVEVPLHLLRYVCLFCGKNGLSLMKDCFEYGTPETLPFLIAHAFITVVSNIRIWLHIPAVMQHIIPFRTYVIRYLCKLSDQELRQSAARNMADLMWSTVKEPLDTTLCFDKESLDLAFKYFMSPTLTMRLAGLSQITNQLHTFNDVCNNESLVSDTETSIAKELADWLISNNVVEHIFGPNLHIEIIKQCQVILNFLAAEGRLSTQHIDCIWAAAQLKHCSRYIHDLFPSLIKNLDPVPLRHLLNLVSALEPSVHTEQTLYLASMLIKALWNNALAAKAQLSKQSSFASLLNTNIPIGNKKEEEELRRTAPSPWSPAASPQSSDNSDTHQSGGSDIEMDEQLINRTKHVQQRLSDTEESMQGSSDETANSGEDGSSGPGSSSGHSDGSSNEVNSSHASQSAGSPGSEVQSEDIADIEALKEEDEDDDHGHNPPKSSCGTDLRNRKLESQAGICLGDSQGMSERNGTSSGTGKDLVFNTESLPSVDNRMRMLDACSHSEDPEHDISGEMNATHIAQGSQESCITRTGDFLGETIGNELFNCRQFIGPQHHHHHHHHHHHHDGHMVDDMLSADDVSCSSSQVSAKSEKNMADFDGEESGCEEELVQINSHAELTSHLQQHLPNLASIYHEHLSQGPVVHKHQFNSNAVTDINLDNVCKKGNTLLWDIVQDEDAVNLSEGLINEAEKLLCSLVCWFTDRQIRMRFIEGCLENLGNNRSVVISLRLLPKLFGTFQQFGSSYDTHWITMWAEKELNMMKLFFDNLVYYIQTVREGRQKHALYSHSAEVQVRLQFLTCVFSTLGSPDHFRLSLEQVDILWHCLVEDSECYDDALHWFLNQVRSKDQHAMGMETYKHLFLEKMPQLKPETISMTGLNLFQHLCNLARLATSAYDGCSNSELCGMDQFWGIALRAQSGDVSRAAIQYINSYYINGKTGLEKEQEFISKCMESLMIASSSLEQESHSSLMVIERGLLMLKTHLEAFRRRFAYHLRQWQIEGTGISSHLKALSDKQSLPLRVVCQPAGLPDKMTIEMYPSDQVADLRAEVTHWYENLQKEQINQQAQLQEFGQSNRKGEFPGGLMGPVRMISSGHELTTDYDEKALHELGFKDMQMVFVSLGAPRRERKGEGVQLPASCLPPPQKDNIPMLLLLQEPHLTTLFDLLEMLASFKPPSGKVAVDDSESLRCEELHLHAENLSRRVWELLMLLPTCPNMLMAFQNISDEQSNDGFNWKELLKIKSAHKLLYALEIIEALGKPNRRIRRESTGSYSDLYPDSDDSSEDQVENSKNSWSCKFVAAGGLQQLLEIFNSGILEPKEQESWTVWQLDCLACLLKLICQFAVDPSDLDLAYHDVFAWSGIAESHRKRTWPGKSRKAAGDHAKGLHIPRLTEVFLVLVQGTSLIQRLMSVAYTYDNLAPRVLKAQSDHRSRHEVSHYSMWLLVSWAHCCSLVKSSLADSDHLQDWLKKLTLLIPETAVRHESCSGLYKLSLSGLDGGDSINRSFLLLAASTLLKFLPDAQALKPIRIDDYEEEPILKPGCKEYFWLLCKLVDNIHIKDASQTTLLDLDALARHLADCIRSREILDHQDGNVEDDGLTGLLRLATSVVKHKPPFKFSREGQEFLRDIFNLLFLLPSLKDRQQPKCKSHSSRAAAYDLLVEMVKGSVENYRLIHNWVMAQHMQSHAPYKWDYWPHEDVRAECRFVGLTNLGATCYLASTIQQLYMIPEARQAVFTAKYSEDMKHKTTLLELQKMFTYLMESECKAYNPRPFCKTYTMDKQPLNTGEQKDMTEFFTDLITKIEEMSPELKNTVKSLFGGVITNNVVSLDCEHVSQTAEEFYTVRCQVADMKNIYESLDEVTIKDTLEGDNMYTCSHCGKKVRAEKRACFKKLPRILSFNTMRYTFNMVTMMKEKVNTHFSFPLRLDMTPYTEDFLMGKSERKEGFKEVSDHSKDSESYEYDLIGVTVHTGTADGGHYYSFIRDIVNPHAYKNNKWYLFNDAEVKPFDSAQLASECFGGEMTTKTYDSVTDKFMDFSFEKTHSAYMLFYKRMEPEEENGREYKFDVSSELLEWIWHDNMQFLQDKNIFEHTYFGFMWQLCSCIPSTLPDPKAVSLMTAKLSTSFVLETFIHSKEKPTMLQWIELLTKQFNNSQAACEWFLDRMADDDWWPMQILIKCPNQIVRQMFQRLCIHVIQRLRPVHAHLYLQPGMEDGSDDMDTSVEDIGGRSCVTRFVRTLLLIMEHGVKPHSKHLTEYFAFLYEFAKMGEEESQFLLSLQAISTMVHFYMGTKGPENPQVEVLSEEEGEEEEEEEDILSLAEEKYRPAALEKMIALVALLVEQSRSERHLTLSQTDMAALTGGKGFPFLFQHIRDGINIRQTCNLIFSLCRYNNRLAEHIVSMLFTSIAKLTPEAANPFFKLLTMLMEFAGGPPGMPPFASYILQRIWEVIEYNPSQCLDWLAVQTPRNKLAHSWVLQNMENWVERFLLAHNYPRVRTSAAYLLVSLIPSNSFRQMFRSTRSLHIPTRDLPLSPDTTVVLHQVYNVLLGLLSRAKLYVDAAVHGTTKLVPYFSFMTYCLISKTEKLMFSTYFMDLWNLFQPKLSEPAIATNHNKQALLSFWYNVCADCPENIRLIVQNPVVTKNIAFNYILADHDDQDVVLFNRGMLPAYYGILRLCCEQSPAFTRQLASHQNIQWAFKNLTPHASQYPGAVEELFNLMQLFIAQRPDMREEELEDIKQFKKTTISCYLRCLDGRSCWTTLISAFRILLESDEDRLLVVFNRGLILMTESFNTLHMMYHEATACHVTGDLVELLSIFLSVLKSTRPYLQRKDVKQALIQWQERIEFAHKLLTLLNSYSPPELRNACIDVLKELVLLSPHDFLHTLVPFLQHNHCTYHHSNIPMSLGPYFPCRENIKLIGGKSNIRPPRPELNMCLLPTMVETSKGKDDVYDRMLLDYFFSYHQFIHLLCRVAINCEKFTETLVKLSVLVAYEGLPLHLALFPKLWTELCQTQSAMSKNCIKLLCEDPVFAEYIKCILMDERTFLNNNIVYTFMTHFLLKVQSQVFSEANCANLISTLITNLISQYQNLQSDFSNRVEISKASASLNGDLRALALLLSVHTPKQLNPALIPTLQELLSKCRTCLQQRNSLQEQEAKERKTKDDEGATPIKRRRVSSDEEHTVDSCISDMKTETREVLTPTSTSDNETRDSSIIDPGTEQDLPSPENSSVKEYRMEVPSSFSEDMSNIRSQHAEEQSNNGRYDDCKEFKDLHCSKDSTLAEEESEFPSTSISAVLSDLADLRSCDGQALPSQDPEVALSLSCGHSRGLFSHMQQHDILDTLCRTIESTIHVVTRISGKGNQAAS

Cc1c(NC(=O)CCl)c(=O)n(-c2ccccc2)n1C
inactive: USP34 -0.0386 | USP36 -0.0835 | USP38 -0.177 | USP39 -0.16 | USP4 0.0206
